Inconclusive results are not listed. Activity calls are given as the source filed them. Calls come from the whole dose curve; as a rule, active = well fitted inhibition curve with a large enough effect; inconclusive = small, poorly fitted or top-dose-only effect; inactive = no such curve, though single readings can be large or run the other way.
test: Primary qHTS for inhibitors of nuclear receptor binding SET domain protein 2 (NSD2) in an RCH-ACV wild type WT cells (2C) (AID 1645877); details: RCH-ACV (leukaemia line) NSD2 WT (2C) viability, CellTiter-Glo, 72 h; series mostly up to 44.9 µM; activity change, negative = cell killing: at the top concentration; note: nearly all actives have a fitted effect of over 70% in size
% is set by controls: 0 for no effect and ±100 for the full control effect; potency is the fitted concentration of half-maximal effect.

| SMILES | activity change, negative = cell killing | outcome | Potency |
| --- | --- | --- | --- |
| O=C(O)/C=C\C(=O)O | 9.46% (inactive) | – | – |
| Cc1ccc(C(=O)c2ccc(CC(=O)O)n2C)cc1 | – | inactive | – |
| CC(=O)c1ccc(OCC(=O)N2CCCCC2)cc1 | -25.5% (inactive) | – | – |
| COC(=O)c1nc(Cl)c(Cl)nc1N | – | – | 0.0376 µM (active) |
| O=C(/C=C/c1ccc(O)cc1)c1ccc(O)cc1O | – | – | 5.25 µM (active) |
| O=C(O)Cc1ccc(-c2ccccc2)cc1 | 2.68% (inactive) | – | – |
| O=C(O)Cc1cccc(-c2cc(CCCCCCc3ccc(O[C@H]4O[C@H](CO)[C@@H](O)[C@H](O)[C@@H]4O)c(-c4cccc(CC(=O)O)c4)c3)ccc2O[C@H]2O[C@H](CO)[C@@H](O)[C@H](O)[C@@H]2O)c1 | – | inactive [at 0.588 µM] | – |
| COc1ccnc2c1CCCCC2S(=O)c1nc2ccccc2[nH]1 (stereo unspecified) | -29.3% (inactive) | – | – |
| CCCCCCCCCCCCCCCCCC(=O)O | -5.4% (inactive) | – | – |
| CN(C)c1nc2c(Br)c(Br)c(Br)c(Br)c2[nH]1 | – | – | 10.3 µM (active) |
| CN[C@H](CC(C)C)C(=O)N[C@H]1C(=O)N[C@@H](CC(N)=O)C(=O)N[C@H]2C(=O)N[C@H]3C(=O)N[C@H](C(=O)N[C@H](C(=O)O)c4cc(O)cc(O)c4-c4cc3ccc4O)[C@H](O)c3ccc(c(Cl)c3)Oc3cc2cc(c3O[C@@H]2O[C@H](CO)[C@@H](O)[C@H](O)[C@H]2O[C@H]2C[C@](C)(N)[C@H](O)[C@H](C)O2)Oc2ccc(cc2Cl)[C@H]1O | 8.94% [at 17.3 µM] (inactive) | – | – |
| CCC1C(=O)OCC1Cc1cncn1C (stereo unspecified) | 9.64% (inactive) | – | – |
| CO[C@@]1(NC(=O)Cc2cccs2)C(=O)N2C(C(=O)O)=C(COC(N)=O)CS[C@@H]21 | 1.15% (inactive) | – | – |
| CCOC(=O)c1ccccc1O | 8.13% (inactive) | – | – |
| O=C(OCc1ccccc1)c1ccccc1 | -19.2% (inactive) | – | – |
| [O-][n+]1ccccc1SSc1cccc[n+]1[O-] | – | – | 0.103 µM (active) |
